Reference: PubChem BioAssay AID651911 (Vanderbilt Specialized Chemistry Center, 2012)
Calls of active or inactive are those of the source. No rule for the calls is given here.

Target: Histone deacetylase 11 (Homo sapiens) (UniProt Q96DB2)
Test: inhibitors of recombinant human HDAC11 – biochemical, selectivity assay for E-cadherin restoration project, profiling panel (AID 651911)
Conditions: recombinant HDAC11, fluorogenic peptide deacetylation; series mostly up to 10 µM

Histone deacetylase 11 (Homo sapiens), sequence (Q96DB2 whole entry, looked up): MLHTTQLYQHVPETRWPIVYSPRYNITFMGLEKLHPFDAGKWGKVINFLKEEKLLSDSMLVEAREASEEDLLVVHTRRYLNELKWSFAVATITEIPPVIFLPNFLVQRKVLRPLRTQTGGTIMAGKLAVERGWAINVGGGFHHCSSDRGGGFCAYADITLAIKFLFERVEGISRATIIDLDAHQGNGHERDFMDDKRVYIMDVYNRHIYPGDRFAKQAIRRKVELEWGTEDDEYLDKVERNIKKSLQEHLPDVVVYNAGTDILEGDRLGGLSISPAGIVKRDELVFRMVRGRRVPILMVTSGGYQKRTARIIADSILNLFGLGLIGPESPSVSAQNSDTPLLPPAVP

## O=C(NCCCNC(=O)c1ccc[nH]c1=O)c1cc(-c2ccccc2)on1
  outcome: inactive
